Consider eight compounds from PubChem BioAssay (Tox21).

The structures appear in SMILES notation. Values joined by “and” are separate entries in the source; they are usually repeats but may differ in a detail not shown here. Equal values may be shown once. Records with an inconclusive call do not appear. More than one record can exist for a structure, and the calls need not agree. Active and inactive are the calls of the source. Unless noted, the call rests on the fitted dose curve; in most records, active means well fitted curve in the direction sought with a large enough effect in the repeat runs; inconclusive means weak or mixed curves; inactive means no such curve, though single readings can be large; an effect the other way counts as inactive or inconclusive.

A short description of assay [1]: qHTS assay to identify aromatase inhibitors - cell viability counter screen (AID 743084).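 Further: cells stimulated with testosterone during compound exposure; nearly all actives have a fitted effect of over 55% in size.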 Further: potency means the concentration at half of the fitted maximal effect. A general note: qHTS replaces the single test concentration by a dilution series.
The nature of assay [2]: qHTS assay to identify small molecule that activate the aryl hydrocarbon receptor (AhR) signaling pathway - cell viability counter screen (AID 743086). Further: nearly all actives have a fitted effect of over 45% in size. Further: potency means the concentration at half of the fitted maximal effect. The gist of the method: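 HepG2-AhR-luc (HG2L7.5c1) cells, 4000/well, treated 24 h at 37 C with compound; viability measured as CellTiter-Fluor fluorescence after 30 min in the same wells as the luciferase read.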
The nature of assay [3]: qHTS assay for small molecule activators of the heat shock response signaling pathway (AID 743210; active means well fitted activation curve with a large enough effect in the signal ratio in the repeat runs, with a control signal flat, not every such curve was filed as active; the % refers to the signal ratio;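 further: HeLa cells with beta-lactamase reporter driven by heat shock elements; series mostly up to about 63 µM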). The gist of the method: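 Following overnight attachment, HSE-bla HeLa cells received test compounds for 5 h at 37 C; beta-lactamase activity was then detected via FRET substrate fluorescence.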
Assay [4] concerns the target Peroxisome proliferator-activated receptor delta (Homo sapiens) (UniProt Q03181). Nature of the assay: qHTS assay to identify small molecule agonists of the peroxisome proliferator-activated receptor delta (PPARd) signaling pathway (AID 743212; calls by dose curve). The gist of the method:
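Tox21 library screened in GeneBLAzer PPARd UAS-bla HEK293H cells. After compound treatment at 37 C, a FRET-based beta-lactamase substrate was applied for 2 h and fluorescence recorded.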

Assay [5] in a line: qHTS assay to identify small molecule antagonists of the peroxisome proliferator-activated receptor delta (PPARd) signaling pathway - cell viability counter screen (AID 743213). Further: nearly all actives have a fitted effect of over 50% in size. Further: potency means the concentration at half of the fitted maximal effect. The gist of the method:
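Agonist-stimulated (L165041, 300 nM final) HEK293H PPARd UAS-bla cells are exposed to compounds for 17 h at 37 C, and ATP-based luminescence (CellTiter-Glo) from the same wells reports cytotoxicity.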

The nature of assay [6]: qHTS assay to identify small molecule agonists of the farnesoid-X-receptor (FXR) signaling pathway - cell viability counter screen (AID 743218). Further: nearly all actives have a fitted effect of over 45% in size. Further: potency means the concentration at half of the fitted maximal effect. The gist of the method: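 Readout: CellTiter-Glo luminescence, 30 min RT, multiplexed after the FXR-bla FRET reading. HEK 293T FXR-UAS-bla cells received compound 5 h post-plating and were incubated 16 h at 37 C.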
Assay [7] in a line: qHTS assay to identify small molecule antagonists of the farnesoid-X-receptor (FXR) signaling pathway - cell viability counter screen (AID 743221; active means well fitted cell-killing curve with a large enough effect in the repeat runs, not every such curve was filed as active; further: nearly all actives have a fitted effect of over 50% in size; further: potency means the concentration at half of the fitted maximal effect). The gist of the method:
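Cytotoxicity counter screen run in the FXR-bla reporter wells: HEK 293T cells exposed to compound with 50 uM (final) chenodeoxycholic acid for 16 h, 37 C, then viability measured by CellTiter-Glo luminescence after 30 min, room temperature.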

A short description of assay [8]: qHTS assay to identify small molecule antagonists of the peroxisome proliferator-activated receptor gamma (PPARg) signaling pathway - cell viability counter screen (AID 743194). Further: nearly all actives have a fitted effect of over 55% in size. Further: potency means the concentration at half of the fitted maximal effect. The gist of the method:
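Cytotoxicity counter screen in PPARg-bla HEK293H cells, same wells as reporter assay. Compounds plus 50 nM rosiglitazone (final) for 17 h at 37 C, then viability read by CellTiter-Glo luminescence.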

Assay [9] is described as follows: qHTS assay for small molecule agonists of the antioxidant response element (ARE) signaling pathway - cell viability counter screen (AID 743203; calls by dose curve; further: nearly all actives have a fitted effect of over 55% in size; further: potency means the concentration at half of the fitted maximal effect). The gist of the method: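 Measured in the same wells as the beta-lactamase ARE reporter, this read-out is CellTiter-Glo luminescence from HepG2 ARE-bla cells given compounds for 16 hrs.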
A short description of assay [10]: qHTS assay to identify small molecule agonists of the peroxisome proliferator-activated receptor delta (PPARd) signaling pathway - cell viability counter screen (AID 743211). Further: nearly all actives have a fitted effect of over 55% in size. Further: potency means the concentration at half of the fitted maximal effect. The gist of the method:
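Viability was measured as CellTiter-Glo luminescence (30 min, room temperature) in the same wells as the beta-lactamase readout. GeneBLAzer PPARd UAS-bla HEK293H cells received compound after 5 h plating and were incubated 17 h at 37 C.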

Assay [11] deals with Vitamin D3 receptor (Homo sapiens) (UniProt P11473). Nature of the assay: qHTS assay to identify small molecule agonists of the vitamin D receptor (VDR) signaling pathway (AID 743222; calls by dose curve). The gist of the method:
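Following 4 h attachment at 37C, VDR-bla cells (2,000 per well) received DMSO-dissolved compounds or controls. After 16 h incubation, LiveBLAzer B/G FRET substrate was added and fluorescence read 2 h later at room temperature.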

Assay [12] shares this target. Nature of the assay: qHTS assay to identify small molecule antagonists of the vitamin D receptor (VDR) signaling pathway (AID 743223; active means well fitted inhibition curve with a large enough effect in the signal ratio in the repeat runs, not every such curve was filed as active; the % refers to the signal ratio). The gist of the method: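 Antagonist mode: compound added to VDR-bla cells alongside agonist 1alpha,25-dihydroxyvitamin D3 (3 nM final), incubation 16 h at 37C. Read-out is LiveBLAzer FRET fluorescence, 2 h at room temperature.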
A short description of assay [13]: qHTS assay for small molecule activators of the heat shock response signaling pathway - cell viability counter screen (AID 743209). Further: nearly all actives have a fitted effect of over 50% in size. Further: potency means the concentration at half of the fitted maximal effect. The gist of the method:
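Same-well multiplex: after 2.5 h room-temperature incubation with LiveBLAzer B/G substrate and fluorescence reading, CellTiter-Glo reagent was added to HSE-bla HeLa cells that had received compound for 5 h at 37 C; luminescence read after 30 min.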

The target in assay [14] is Peroxisome proliferator-activated receptor gamma (Homo sapiens) (UniProt P37231). The experiment in a line: qHTS assay to identify small molecule agonists of the peroxisome proliferator-activated receptor gamma (PPARg) signaling pathway (AID 743094; active means well fitted activation curve with a large enough effect in the signal ratio in the repeat runs, not every such curve was filed as active; the % refers to the signal ratio). The gist of the method:
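Cell-based bla reporter, HEK293H background, PPARg-driven UAS. Pre-incubation 5 h, 37C, 5% CO2. Compound 17 h, 37C. Substrate 1 h RT; fluorescence.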

For assay [15], the target named is Bile acid receptor (Homo sapiens) (UniProt Q96RI1). The experiment in a line: qHTS assay to identify small molecule antagonists of the farnesoid-X-receptor (FXR) signaling pathway (AID 743217; active means well fitted inhibition curve with a large enough effect in the signal ratio in the repeat runs, not every such curve was filed as active; the % refers to the signal ratio; further: potency means the concentration at half of the fitted maximal effect). The gist of the method:
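FRET fluorescence after 2 h room-temperature LiveBLAzer loading gives the readout. Prior step: FXR-bla HEK 293T cells, seeded and incubated 5 h, received test compounds plus 50 uM final CDCA for 16 h at 37 °C.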

Assay [16] can be described thus: qHTS assay for small molecule agonists of the antioxidant response element (ARE) signaling pathway (AID 743202; active means well fitted activation curve with a large enough effect in the signal ratio in the repeat runs, not every such curve was filed as active; the % refers to the signal ratio). The gist of the method:
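HepG2 ARE-bla cells; 16 h treatment at 37 C; FRET-based beta-lactamase fluorescence read after 2 h substrate incubation at room temperature.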

The target of assay [17] is Peroxisome proliferator-activated receptor delta (Homo sapiens) (UniProt Q03181). The experiment in a line: qHTS assay to identify small molecule antagonists of the peroxisome proliferator-activated receptor delta (PPARd) signaling pathway (AID 743215; active means well fitted inhibition curve with a large enough effect in the signal ratio in the repeat runs, not every such curve was filed as active; the % refers to the signal ratio; further: series mostly up to about 62 µM). The gist of the method:
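Fluorescence from cleaved LiveBLAzer B/G FRET substrate (2 h, room temperature) reports PPARd-driven beta-lactamase in HEK293H UAS-bla cells. Cells had been treated 17 h at 37 C with compound plus 300 nM final L165041.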

Vitamin D3 receptor (Homo sapiens), sequence (P11473 whole entry, looked up): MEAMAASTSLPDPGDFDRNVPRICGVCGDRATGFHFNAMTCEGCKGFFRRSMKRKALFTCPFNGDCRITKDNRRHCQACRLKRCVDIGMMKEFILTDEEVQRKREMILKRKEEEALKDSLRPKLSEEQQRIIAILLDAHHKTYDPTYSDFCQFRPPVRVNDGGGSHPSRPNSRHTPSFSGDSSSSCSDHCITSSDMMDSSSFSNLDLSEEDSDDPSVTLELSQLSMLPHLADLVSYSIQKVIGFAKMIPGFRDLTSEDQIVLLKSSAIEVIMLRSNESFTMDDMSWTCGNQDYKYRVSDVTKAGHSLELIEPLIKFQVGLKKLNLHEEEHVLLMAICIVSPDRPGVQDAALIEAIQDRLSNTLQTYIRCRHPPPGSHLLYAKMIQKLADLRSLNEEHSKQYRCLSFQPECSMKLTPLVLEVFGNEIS
Bile acid receptor (Homo sapiens), sequence (Q96RI1 whole entry, looked up): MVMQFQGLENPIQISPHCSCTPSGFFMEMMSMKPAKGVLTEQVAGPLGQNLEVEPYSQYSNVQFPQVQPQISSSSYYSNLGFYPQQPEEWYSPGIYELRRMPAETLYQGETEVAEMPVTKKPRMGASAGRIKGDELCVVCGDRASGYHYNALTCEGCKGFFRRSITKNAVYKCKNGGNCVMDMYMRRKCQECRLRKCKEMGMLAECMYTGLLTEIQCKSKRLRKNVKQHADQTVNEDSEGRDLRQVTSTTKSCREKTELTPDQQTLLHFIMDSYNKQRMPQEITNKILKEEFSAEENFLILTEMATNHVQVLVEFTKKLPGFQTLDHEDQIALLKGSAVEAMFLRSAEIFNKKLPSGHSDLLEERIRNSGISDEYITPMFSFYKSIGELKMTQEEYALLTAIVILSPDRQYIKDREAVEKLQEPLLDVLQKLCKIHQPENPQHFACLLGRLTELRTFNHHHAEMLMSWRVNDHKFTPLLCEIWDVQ
Peroxisome proliferator-activated receptor delta (Homo sapiens), sequence (Q03181 whole entry, looked up): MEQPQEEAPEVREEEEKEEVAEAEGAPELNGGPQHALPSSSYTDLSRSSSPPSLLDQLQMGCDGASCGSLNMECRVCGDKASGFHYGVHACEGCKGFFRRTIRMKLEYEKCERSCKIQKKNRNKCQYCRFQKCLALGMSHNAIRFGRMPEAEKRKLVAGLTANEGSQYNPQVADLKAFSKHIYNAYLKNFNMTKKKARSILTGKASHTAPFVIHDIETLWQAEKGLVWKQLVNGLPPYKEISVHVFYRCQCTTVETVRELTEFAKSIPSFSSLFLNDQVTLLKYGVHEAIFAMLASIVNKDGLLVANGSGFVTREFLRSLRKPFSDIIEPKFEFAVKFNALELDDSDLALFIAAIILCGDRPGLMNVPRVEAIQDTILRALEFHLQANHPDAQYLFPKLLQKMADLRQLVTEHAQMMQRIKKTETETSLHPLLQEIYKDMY
Peroxisome proliferator-activated receptor gamma (Homo sapiens), sequence (P37231 whole entry, looked up): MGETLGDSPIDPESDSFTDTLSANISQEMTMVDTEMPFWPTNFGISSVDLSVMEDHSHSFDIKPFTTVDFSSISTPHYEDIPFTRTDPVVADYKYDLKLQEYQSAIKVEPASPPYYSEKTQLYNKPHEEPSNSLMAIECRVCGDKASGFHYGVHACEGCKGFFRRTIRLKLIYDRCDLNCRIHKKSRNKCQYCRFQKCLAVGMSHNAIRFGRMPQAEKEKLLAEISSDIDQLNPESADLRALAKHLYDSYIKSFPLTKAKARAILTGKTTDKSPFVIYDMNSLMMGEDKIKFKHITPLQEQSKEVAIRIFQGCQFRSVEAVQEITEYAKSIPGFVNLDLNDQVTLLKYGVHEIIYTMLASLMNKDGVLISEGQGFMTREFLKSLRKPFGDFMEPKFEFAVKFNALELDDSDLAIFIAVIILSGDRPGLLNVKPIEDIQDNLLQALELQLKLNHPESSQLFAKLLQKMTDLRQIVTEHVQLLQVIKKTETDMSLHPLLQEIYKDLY

Turning to `COc1cccc2c1C(=O)c1c(O)c3c(c(O)c1C2=O)C[C@@](O)(C(=O)CO)C[C@@H]3O[C@H]1C[C@H](N)[C@H](O[C@@H]2CCCCO2)[C@H](C)O1`, the Potency was 13.3 µM (active) in [1] and 6.68 µM (active) in assay [2]. Also, the Potency result in assay [3], in [4], in assay [5], in assay [6] and in assay [7] was “inactive” in each case.

On to `Clc1ccccc1C(c1ccccc1)(c1ccccc1)n1ccnc1`, for which the Potency result in assay [1], in assay [5], in assay [11] and in assay [12] was “inactive” each time. The Potency result in [2] is “inactive and 54.5 µM (active)”; in [8], 24.5 µM (active); in assay [9], 30.6 µM (active); in assay [10] it was 54.9 µM (active); in assay [6], 54.9 µM (active).

Consider `O=c1[nH]sc2ccccc12`, for which the Potency was 24.3 µM (active) in assay [1]; 68.6 µM (active) in assay [2]; 30.6 µM (active) in assay [9]; 54.9 µM (active) in [13]; 49 µM (active) in assay [6]; 49 µM (active) in assay [7]. Also, in assay [11], the Potency result was “inactive”.

With `Cc1cc(O)c(Cl)c(C)c1Cl`, the Potency was 61.1 µM (active) in [1]; 30.6 µM (active) in assay [9]; 38.9 µM (active) in assay [13]; 49 µM (active) in [15]; 49 µM (active) in [6]; 49 µM (active) in assay [7]. The Potency entry in assay [14] and in assay [11] was “inactive” each time.

`CCC(C)Nc1ccc(NC(C)CC)cc1` (stereo unspecified): the Potency in assay [1] was 8.8 µM (active); in assay [2] it was 55.5 µM (active); in assay [8] it was 12.5 µM (active); in assay [9], 7.84 µM (active); in assay [13], 22.3 µM (active); in [10], 12.5 µM (active). Also, the Potency in assay [5] is 22.3 µM (active); in [6], 22.3 µM (active); in assay [7], 35.3 µM (active).

Consider `CC(C)(C)c1ccc(C(=O)O)cc1`, for which the Potency entry in [1], in assay [2], in assay [8], in assay [16], in assay [9] and in [13] was “inactive” each time. Also, the Potency result in [3], in [10], in [5], in [15], in assay [6] and in assay [7] was “inactive” throughout. Besides, in assay [11], the Potency result was “inactive”.

On to `CC(C)OC(=O)c1cc2c(OCC(O)CNC(C)(C)C)cccc2[nH]1` (stereo unspecified), for which the Potency entry in [1], in assay [2], in [9], in assay [13], in assay [3] and in [5] was “inactive” each time. Also, the Potency result in [17], in assay [6] and in assay [11] was “inactive” each time.

On to `CCCCCCCCCCCCCCCCCC[N+](C)(C)C`, for which the Potency was 27.4 µM (active) in [1]; 27.6 µM (active) in [8]; 48.7 µM (active) in [9]; 34.8 µM (active) in [13]; 13.8 µM (active) in assay [10]; 27.6 µM (active) in [5]. In addition, the Potency in assay [6] is 24.6 µM (active); in [7], 55.1 µM (active). In addition, the Potency result in assay [2] was “inactive”.
